Reference: PubChem BioAssay (EPA / NIEHS)
“And” between values parts separate entries of the source, which are not always exact repeats. Equal entries are not always repeated. The source holds several records for some structures; these can differ, active in one and inactive in another. The source made the active and inactive calls. How the source made its calls: active means hit-call score of the fitted dose curve at least 0.9, where 1 is the maximum; inactive means score below 0.9.

What was measured:
[1] = IUF_NPC2c_oligodendrocyte_migration_120hr: Leibniz Research Institute for Environmental Medicine (IUF) 120-hour Neural Progenitor Cell Migration Assay for Oligodendrocyte Migration (NPC2c) (AID 2284297);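 further: O4-positive oligodendrocyte migration distance divided by radial glia migration distance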
How it was run: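 Using fetal brain neural progenitor spheres differentiating in N2 medium at 37C, compounds were present for 120 h. Oligodendrocyte migration distance, normalized to radial glia migration, was measured from imaged O4 staining.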

[2] = IUF_NPC2a_radial_glia_migration_120hr: Leibniz Research Institute for Environmental Medicine (IUF) 120-hour Neural Progenitor Cell Migration Assay for Radial Glia Migration (NPC2a) (AID 2284298)
How it was run: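 Exposure of 0.3 mm primary hNPC spheres runs day 0 to 120 h with a half-volume medium change at day 3. Fixed cells get Hoechst staining; high-content analysis of nuclear positions yields radial glia migration distance per well, compared against DMSO controls.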

[3] = IUF_NPC2a_radial_glia_migration_72hr: Leibniz Research Institute for Environmental Medicine (IUF) 72-hour Neural Progenitor Cell Migration Assay for Radial Glia Migration (NPC2a) (AID 2284299)
How it was run: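 Single 0.3 mm neurospheres were plated per well in N2 differentiation medium and exposed from the start of differentiation. After 72 hours, brightfield images were taken and radial glia migration from the sphere core edge was measured manually in four directions, averaged per well.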

[4] = read-out: Thrombomodulin, THBD (gene 7056); assay: BSK_LPS_Thrombomodulin: BioMAP Diversity Plus: LPS Assay for Thrombomodulin Biomarker Activity (AID 2284296); settings: primary human HUVEC with PBMC
How it was run: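 Thrombomodulin on the surface of LPS-activated endothelial/PBMC co-cultures was quantified by ELISA at 24 hours post-dosing, with DMSO as baseline. Parallel SRB total-protein staining flagged overt cytotoxicity.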

[5] = read-out: Interleukin-1 alpha (IL1a), IL1A (gene 3552); assay: BSK_IMphg_IL1a: BioMAP Diversity Plus: IMphg Assay for Interleukin-1 alpha (IL1a) Biomarker Activity (AID 2284290); settings: primary human endothelial cells with macrophages
Description: (§1) BSK_IMphg is a cell-based, multiplexed-readout assay that uses venular endothelial cells and macrophages, a human vascular primary cell, with measurements taken at 24 hours after chemical dosing in a microplate: 96-well plate.BSK_IMphg_IL1a is an assay component measured in the BSK_IMphg assay. It measures IL-1a antibody related to regulation of gene expression using ELISA technology.Data from the assay component BSK_IMphg_IL1a was analyzed at the endpoint, BSK_IMphg_IL1a, in the positive analysis fitting direction relative to DMSO as the negative control and baseline of activity. Using a type of binding reporter, gain or loss-of-signal activity can be used to understand protein changes. To generalize the intended target to other relatable targets, this assay endpoint is annotated to the 'cytokine' intended target family, where the subfamily is 'interleukins'.
(§2) The levels of cell surface (or secreted, indicated by the prefix "s") biomarker endpoints were measured by ELISA. Overt cytotoxicity to cells in confluent adherent cultures (all systems other than the BT system) was assessed by measuring total protein levels using sulforhodamine B (SRB) staining in parallel cultures at the time of biomarker measurements, indicated as SRB endpoints. For proliferation assays for adherent cell types, individual cell types are cultured at sub-confluence and relative cell numbers quantified by SRB staining at time points optimized for each system (48 h: 3C and CASM3C systems; 72 h: BT and HDF3CGF systems; 96 h: SAg system). SRB was performed by staining cells with 0.1% SRB after fixation with 10% TCA and reading wells at 560 nm.Viability and proliferation of PBMC (T cells) was quantified by Alamar Blue reduction for the SAg and BT systems. For PBMC viability (referred to as PBMC Cytotoxicity within the assay endpoint names), cells were plated (75,000/well in a 96-well plate) and then chemical samples added for 1 h before addition of activators, SEB and TSST-1 (20 ng/mL final concentration each). Cells were incubated for 90 h. Then, Alamar Blue (20 uL/well) (Invitrogen, Cat DAL1100) was added for 6 h, and the plates were read with a fluorescence microplate reader at 546/580 nm (excitation/emission). For PBMC proliferation, cells were plated and activated as above but incubated for only 16 h prior to addition of Alamar Blue. Plates were read after 6 h.

[6] = read-out: E-selectin (Homo sapiens) (UniProt P16581); assay: BSK_IMphg_ESelectin: BioMAP Diversity Plus: IMphg Assay for Eselectin Biomarker Activity (AID 2284291); settings: primary human endothelial cells with macrophages
Description: as §1, with “plate.BSK_IMphg_ESelectin” for “plate.BSK_IMphg_IL1a”, “E-selectin” for “IL-1a”, “BSK_IMphg_ESelectin” for “BSK_IMphg_IL1a”, “BSK_IMphg_ESelectin,” for “BSK_IMphg_IL1a,”, “'cell adhesion molecules'” for “'cytokine'”, “'selectins'.” for “'interleukins'.”
as §2

[7] = BSK_IMphg_SRB: Viability Assessment in the BioMAP Diversity Plus: IMphg Assay (AID 2284292); settings: primary human endothelial cells with macrophages;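 further: measured one day after compound addition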
How it was run: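 SRB viability endpoint: cultures of human endothelial cells plus macrophages fixed with 10% TCA, stained with 0.1% SRB, read at 560 nm 24 h post-dosing. Only gain-of-signal fitted, relative to DMSO.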

[8] = read-out: Macrophage colony-stimulating factor (MCSF), CSF1 (gene 1435); assay: BSK_IMphg_MCSF: BioMAP Diversity Plus: IMphg Assay for Macrophage colony-stimulating factor (MCSF) Biomarker Activity (AID 2284293); settings: primary human endothelial cells with macrophages
Description: as §1, with “plate.BSK_IMphg_MCSF” for “plate.BSK_IMphg_IL1a”, “M-CSF” for “IL-1a”, “BSK_IMphg_MCSF” for “BSK_IMphg_IL1a”, “BSK_IMphg_MCSF,” for “BSK_IMphg_IL1a,”, “'colony stimulating factor'.” for “'interleukins'.”
as §2

[9] = read-out: Interleukin-10 (IL10), IL10 (gene 3586); assay: BSK_IMphg_IL10: BioMAP Diversity Plus: IMphg Assay for Interleukin-10 (IL10) Biomarker Activity (AID 2284294); settings: primary human endothelial cells with macrophages
How it was run: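 IL-10 read by ELISA after 24 h chemical exposure of primary human venular endothelial cell/macrophage cocultures, with DMSO as baseline. Parallel SRB staining (560 nm) gauged overt cytotoxicity.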

[10] = BSK_IMphg_SRB.Mphg: Macrophage Viability Assessment in the BioMAP Diversity Plus: IMphg Assay (AID 2284295); settings: primary human endothelial cells with macrophages
Description: BSK_IMphg is a cell-based, multiplexed-readout assay that uses venular endothelial cells and macrophages, a human vascular primary cell, with measurements taken at 24 hours after chemical dosing in a microplate: 96-well plate.BSK_IMphg_SRB.Mphg is an assay component measured in the BSK_IMphg assay. It measures […] related to cell death using Sulforhodamine staining technology.Data from the assay component BSK_IMphg_SRB.Mphg was analyzed at the endpoint, BSK_IMphg_SRB.Mphg, in the positive analysis fitting direction relative to DMSO as the negative control and baseline of activity. Using a type of viability reporter, gain or loss-of-signal activity can be used to understand protein changes. To generalize the intended target to other relatable targets, this assay endpoint is annotated to the 'cell morphology' intended target family, where the subfamily is 'cell conformation'.
as §2

Sequence of E-selectin (Homo sapiens) (P16581 whole entry, looked up): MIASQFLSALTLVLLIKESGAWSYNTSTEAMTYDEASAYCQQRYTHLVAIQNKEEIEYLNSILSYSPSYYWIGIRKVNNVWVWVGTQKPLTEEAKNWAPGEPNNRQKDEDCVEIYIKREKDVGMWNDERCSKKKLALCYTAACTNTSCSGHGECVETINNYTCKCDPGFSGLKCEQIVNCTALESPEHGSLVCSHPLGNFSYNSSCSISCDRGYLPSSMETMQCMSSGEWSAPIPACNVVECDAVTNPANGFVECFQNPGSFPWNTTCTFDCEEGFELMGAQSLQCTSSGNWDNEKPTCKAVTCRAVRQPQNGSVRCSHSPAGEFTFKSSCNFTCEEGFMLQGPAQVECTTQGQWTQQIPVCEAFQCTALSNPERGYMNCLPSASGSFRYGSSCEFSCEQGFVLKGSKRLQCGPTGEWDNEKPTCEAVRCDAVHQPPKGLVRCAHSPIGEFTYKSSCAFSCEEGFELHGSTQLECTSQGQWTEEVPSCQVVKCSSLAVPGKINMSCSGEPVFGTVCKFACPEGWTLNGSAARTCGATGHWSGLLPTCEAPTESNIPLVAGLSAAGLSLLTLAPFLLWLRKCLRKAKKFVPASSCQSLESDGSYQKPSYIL

For `c1ccc2scnc2c1`, the outcome [1] was “inactive”, the outcome [2] was “inactive” and the outcome [3] was “inactive”.

In the case of `CCn1cc(C(=O)O)c(=O)c2ccc(C)nc21`, the outcome [4] is reported as “inactive”.

In the case of `CC(=O)c1ccc(C)cc1`, the outcome [4] is reported as “inactive”.

In the case of `O=S(=O)(O)C(F)(F)C(F)(F)OC(F)(F)C(F)(F)F`, the outcome [5] is reported as “inactive”, the outcome [6] is reported as “inactive” and the outcome [7] is reported as “inactive”. The outcome [8] was “inactive”, the AC50 [9] was 47.8 µM (active) and 44.1 µM (active) and the outcome [10] was “inactive”. For the same compound, the outcome [4] was “inactive”.

With `CCCCN(CCO)CCO` the outcome [4] was “inactive”.

For `CC(C)Cc1ccc(C(C)C(=O)O)cc1` (stereo not given), the outcome [1] was “inactive”, the outcome [2] was “inactive” and the outcome [3] was “inactive”.

With `C=C(F)C(=O)OC(C(F)(F)F)C(F)(F)F` the outcome [5] was “inactive”, the outcome [6] was “inactive” and the outcome [7] was “inactive”. For the same compound, the outcome [8] was “inactive”, the outcome [9] was “inactive” and the outcome [10] was “inactive”. The outcome [4] was “inactive”.

With `O=C(O)C(F)(F)OC(F)(F)C(F)(F)OC(F)(F)C(F)(F)C(F)(F)C(F)(F)F` the outcome [5] was “inactive”, the outcome [6] was “inactive” and the outcome [7] was “inactive”. For the same compound, the outcome [8] was “inactive”, the AC50 [9] was 46.5 µM (active) and 49.5 µM (active) and the outcome [10] was “inactive”. The outcome [4] was “inactive”.

For `C=C(C)C(=O)OCCC(F)(F)C(F)(F)C(F)(F)C(F)(F)C(F)(F)C(F)(F)C(F)(F)C(F)(F)F`, the outcome [5] was “inactive”, the outcome [6] was “inactive” and the outcome [7] was “inactive”. For the same compound, the outcome [8] was “inactive”, the outcome [9] was “inactive” and the outcome [10] was “inactive”. The outcome [4] was “inactive”.

For `OCC(F)(OC(F)(F)C(F)(OC(F)(F)C(F)(F)C(F)(F)F)C(F)(F)F)C(F)(F)F` (stereo not given), the outcome [5] was “inactive”, the AC50 [6] was 5.64 µM (active) and 3.5 µM (active) and the AC50 [7] was 6.17 µM (active). For the same compound, the outcome [7] was “inactive”, the outcome [8] was “inactive” and the AC50 [9] was 3.33 µM (active). The outcome [9] was “inactive”, the AC50 [10] was 4.31 µM (active) and the outcome [10] was “inactive”. The outcome [4] was “inactive”.

With `CC(C)CCCC(C)(C)O` the outcome [4] was “inactive”.

In the case of `O=C(O)C(F)(F)C(F)(F)C(F)(F)C(F)(F)C(F)(F)C(F)(F)C(F)(F)C(F)F`, the outcome [5] is reported as “inactive”, the outcome [6] is reported as “inactive” and the outcome [7] is reported as “inactive”. For the same compound, the outcome [8] was “inactive”, the AC50 [9] was 47.1 µM (active) and 57.5 µM (active) and the outcome [10] was “inactive”. For the same compound, the outcome [4] was “inactive”.

In the case of `CCCO[Si](OCCC)(OCCC)OCCC`, the outcome [4] is reported as “inactive”.

With `c1ccc(OCCOc2ccccc2)cc1` the AC50 [4] was 12.3 µM (active) and the outcome [4] was “inactive”.

In the case of `N[C@@H](CCC(=O)O)C(=O)O`, the outcome [1] is reported as “inactive”, the outcome [2] is reported as “inactive” and the outcome [3] is reported as “inactive”.

For `CCCCC(CC)COC(=O)COc1ccc(Cl)cc1C` (stereo not given), the outcome [1] was “inactive”, the outcome [2] was “inactive” and the outcome [3] was “inactive”.

With `CC(C)(CO)CO` the outcome [4] was “inactive”.
